# Rows were chosen to be rich in hits. Some 3.5% of all compounds tested hit in one or more screens of this group.
# FBW7 act = activators of human E3 ligase FBW7; Q969H0; AlphaScreen FBW7–phospho-cyclin E peptide binding, activator screen; normalized activity (activation), % at 26.1 µM; hit rate 0.13% among 650,000; AID 1259310; in the data active = normalized activity above about 1.9%;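 also: purified mutant Fbw7 with reduced substrate affinity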
# Target sequence (Q969H0 whole entry, looked up): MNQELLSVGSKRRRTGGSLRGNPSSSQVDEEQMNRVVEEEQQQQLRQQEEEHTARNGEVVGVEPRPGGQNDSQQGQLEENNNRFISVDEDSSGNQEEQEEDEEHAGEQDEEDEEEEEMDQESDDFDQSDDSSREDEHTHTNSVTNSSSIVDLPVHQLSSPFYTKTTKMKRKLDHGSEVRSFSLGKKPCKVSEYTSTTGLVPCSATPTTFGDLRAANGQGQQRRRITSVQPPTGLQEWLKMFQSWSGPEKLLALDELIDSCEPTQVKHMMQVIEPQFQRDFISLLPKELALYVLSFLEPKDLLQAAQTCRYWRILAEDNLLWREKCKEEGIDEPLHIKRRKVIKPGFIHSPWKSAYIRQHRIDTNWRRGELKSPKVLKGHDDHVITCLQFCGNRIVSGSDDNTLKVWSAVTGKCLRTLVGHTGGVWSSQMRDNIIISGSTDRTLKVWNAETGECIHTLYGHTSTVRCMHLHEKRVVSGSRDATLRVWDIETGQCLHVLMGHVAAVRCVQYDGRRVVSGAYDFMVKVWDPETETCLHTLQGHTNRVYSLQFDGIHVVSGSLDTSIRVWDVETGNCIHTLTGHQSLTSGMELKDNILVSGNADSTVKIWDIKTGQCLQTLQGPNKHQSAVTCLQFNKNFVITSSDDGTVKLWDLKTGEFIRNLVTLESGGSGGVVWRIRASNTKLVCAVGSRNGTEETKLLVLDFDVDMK
# TEAD-YAP inh = TEAD-YAP interaction inhibition. AID 1259422. inhibition, % at 9.12 µM. HEK-TIYL cells, TEAD-Gal4/YAP UAS-luciferase luminescence. hit rate 1.4% among 640,000; in the data active = inhibition above about 32%;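 also: 0% = median of test compound wells and 100% = reference inhibitor wells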
# MITF inh = human MITF inhibition, primary screen; AlphaScreen MITF homodimerization, bead proximity signal; inhibition, % at 2.6 µM; hit rate 0.91% among 650,000; in the data active = inhibition above about 50%;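 also: 0% = vehicle wells with protein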
# GPR151 ag = activates the human receptor GPR151; Q8TDV0; activation, % at 11.2 µM; hit rate 1% among 650,000; PathHunter beta-arrestin GPR151 cells, luminescence; in the data active = activation above about 4.9%;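 also: 0% = median of compound wells and 100% = cells with positive control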
# * = called active by the depositor; . = no result given.
SMILES,FBW7 act,TEAD-YAP inh,MITF inh,GPR151 ag
COc1ccc(O[C@H]2C=C[C@@H](c3ccccc3)O[C@@H]2COC(=O)CC/C(C)=N/O[C@@H](C)CN2CCCCc3nc(C)c(C)cc32)cc1,0,.,2,1
Cc1ccc(N/C(N)=N/c2nc(C)cc(N3CCCC3)n2)c(C)c1,0,34*,4,1
CC(=O)NC(=S)Nc1ccc(Br)c(C)n1,0,-40,9,-3
O=[N+]([O-])c1cccc(C(Nc2ccccn2)c2ccc3cccnc3c2O)c1 (configuration not stated),0,79*,14,-1
O=c1cc(CN2CCN(Cc3ccc4c(c3)OCO4)CC2)c2cc(O)c(O)cc2o1,-1,-3,91*,4
COc1cc(C(=O)/C=C/Nc2ccc(Cl)cc2)cc(OC)c1OC,0,38*,-3,1
COc1ccccc1C(=O)Nc1cccc(N2CCC(NCCc3ccco3)CC2)c1,0,44*,3,0
COc1ccccc1C(=O)Nc1ccc(Nc2cc(-n3ccnc3)ncn2)cc1,0,37*,1,0
CC(C)(C)SCCNS(=O)(=O)c1ccc2c(c1)OCCO2,0,13,-7,0
CC[C@@H]1NC(=O)[C@@H]2C[C@H](NC(=O)c3ccc(C)c(F)c3)CN2C1=O,0,7,-5,-1
COc1cc(C2NC(=O)NC(C)=C2C(=O)OCCOC(C)C)cc(OC)c1OC (configuration not stated),0,-5,6,0
C[C@H](NC(=O)N1CCC2(CC1)NCCc1c2[nH]c2ccc(Cl)cc12)c1ccccc1,0,37*,6,0
CSc1nnc(C)c(=O)n1COC(=O)c1ccccc1I,0,7,2,-1
CC(C)c1onc(C(=O)N2CCN(C(=O)c3ccco3)CC2)c1[N+](=O)[O-],0,6,-1,-1
CC[C@H](Cn1nc(-c2ccc(OC)cc2)ccc1=O)NC(=O)CCn1ncc2ccccc21,0,6,10,-1
CC(=O)N(/N=C1\Sc2ccccc2C1=O)c1ccccc1Cl,0,91*,9,-2
Cc1ccccc1OCc1nc2ccc(-c3cn[nH]c3)cc2c(=O)[nH]1,0,33*,-1,2
CC1=C(C#N)C(c2ccccc2Cl)C2=C(CC(c3ccccc3)CC2=O)N1 (configuration not stated),0,33*,1,-1
O=C(N/N=C/c1ccccc1F)c1cc(O)c(O)c(O)c1,0,-13,55*,-1
CC1(C)Cc2cccc(OCC(=O)NCC3CCCO3)c2O1 (configuration not stated),0,-2,9,1
Cc1nc(C)n(-c2ccc(Nc3cc(-n4cc(C)c(Nc5ccccc5)n4)ccn3)cc2)n1,1.9*,25,27,2
Cc1ccc(C)c(NC(=O)Cn2ncc3ccccc32)c1,0,-3,6,2
Cn1c(=O)c2c(ncn2CC(O)CNC=O)n(C)c1=O (configuration not stated),0,-1,-2,-5
O=C(c1cccs1)c1coc2ccc(Cl)cc2c1=O,0,-16,2,1
CCOc1ccc(CN2CCC(C(=O)NCC3CCCO3)CC2)cc1 (configuration not stated),0,-3,36,0
SMILES,FBW7 act,TEAD-YAP inh,MITF inh,GPR151 ag
c1ccc(-c2nnc(-c3ccccn3)nc2-c2ccccc2)cc1,-1,8,15,3
COc1ccc(C(c2ccc3cccnc3c2O)N2CCOCC2)cc1 (configuration not stated),-1,80*,18,-1
CCCNc1nc(-c2cccc(N)c2)nc2c1ncn2-c1ccsc1,0,53*,19,0
Cc1nn2cnnc2c(C)c1Cc1cnc(Cl)s1,0,4,8,-1
CC(C)(C)c1ccc(Oc2c(C(F)(F)F)oc3c(CN4CCCC4)c(O)ccc3c2=O)cc1,0,36*,10,0
CCOC(=O)c1c(C)n(-c2ccccc2OC)c2c1cc(OC)c1ccccc12,0,12,9,-1
COC(c1ccccc1)c1nnc(CCC(=O)NCc2cccc(Cl)c2)o1 (configuration not stated),0,3,3,-1
CCOC(=O)c1sc2nc(C)nc(Nc3cc(C)cc(C)c3)c2c1C,0,-8,-1,0
CC(=O)Nc1ccc(Nc2ccnc(Nc3ccc(C(F)(F)F)cc3)n2)cc1,0,60*,11,0
CCOc1ccc(C2(C)N(O)C(CC)C(c3ccccc3)=[N+]2[O-])cc1 (configuration not stated),0,-9,-11,-1
O=C(CN1C(=O)c2cccc([N+](=O)[O-])c2C1=O)OCc1ccc(C(=O)c2ccccc2)cc1,1,-4,4,4
Cn1ccnc1SCC(=O)Nc1sc2c(c1C(N)=O)CCC2,0,-17,16,0
CCc1cc(=O)[nH]c(NC2CCN(S(=O)(=O)c3ccc(C(F)(F)F)cc3)CC2)n1,1,11,11,-1
Oc1ccc(-c2cnc3ccc(NCc4cccs4)nn23)cc1,0,62*,-12,3
Cc1ccc(-c2cc(C(=O)NN)[nH]n2)cc1,0,-4,15,-1
Cc1c(C(=O)OCc2ccccc2)[nH]c2c1C(=O)CC(c1ccco1)C2 (configuration not stated),0,57*,15,0
Cc1cccc(N=C2NC(=O)/C(=C\c3ccc(N(C)C)cc3)S2)c1,1,42*,6,0
COc1ccc(Cc2nnc(SCC(=O)Nc3cc(C)ccc3C)o2)cc1,0,12,5,1
O=c1[nH]c(/C=C/c2ccc3c(c2)OCO3)nc2ccccc12,0,56*,10,-8
COCC(C)NC(=O)Cc1coc2cc(C)cc(C)c12 (configuration not stated),0,-11,4,0
CCOc1ccc(C2CC(=O)c3c([nH]c(C(=O)OC)c3C)C2)cc1OC (configuration not stated),0,-12,13,0
COc1ccc(-c2csc(=Nc3ccccc3)n2CCCO)cc1OC,0,5,11,-1
c1ccc(CN2CCC(N3CCN(Cc4ccccn4)CC3)CC2)cc1,1,4,40,-2
COC(=O)CSC1=C(C#N)C(c2cccc(Cl)c2)CC(=O)N1 (configuration not stated),0,57*,-3,0
COc1cc(C(=O)/C(=C/c2ccc(C)cc2)c2nc3ccccc3o2)cc(OC)c1OC,0,5,-11,-1
O=C(O)c1cc(N2C(=O)/C(=C\c3ccco3)SC2=S)ccc1O,0,-3,81*,1
